# Results filed as inconclusive are left out. Where a call stands in place of a potency, no number is given. Calls of active or inactive are those of the source. Unless noted, calls follow the shape of the dose curve; as a rule, active = well fitted curve in the direction sought with a large enough effect in the repeat runs; inconclusive = weak or mixed curves; inactive = no such curve, though single readings can be large; an effect the other way counts as inactive or inconclusive.
# Target: Aryl hydrocarbon receptor (Homo sapiens) (UniProt P35869)
# Assay: qHTS assay to identify small molecule that activate the aryl hydrocarbon receptor (AhR) signaling pathway (AID 743085);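 also: HG2L7.5c1 human HepG2 liver cells with stably integrated DRE-driven firefly reporter; nearly all actives have a fitted effect of over 15% in size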
# Details: HepG2 AhR-luc (HG2L7.5c1), luciferase, 24 h; series mostly up to 70.3 µM
# Outline: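 Luminescence read-out: ONE-Glo reagent, 30 min at room temperature, in HG2L7.5c1 HepG2 reporter cells treated 24 h at 37C. Viability was measured beforehand by CellTiter-Fluor fluorescence after 30 min at 37C.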
# Sequence of Aryl hydrocarbon receptor (Homo sapiens) (P35869 whole entry, looked up): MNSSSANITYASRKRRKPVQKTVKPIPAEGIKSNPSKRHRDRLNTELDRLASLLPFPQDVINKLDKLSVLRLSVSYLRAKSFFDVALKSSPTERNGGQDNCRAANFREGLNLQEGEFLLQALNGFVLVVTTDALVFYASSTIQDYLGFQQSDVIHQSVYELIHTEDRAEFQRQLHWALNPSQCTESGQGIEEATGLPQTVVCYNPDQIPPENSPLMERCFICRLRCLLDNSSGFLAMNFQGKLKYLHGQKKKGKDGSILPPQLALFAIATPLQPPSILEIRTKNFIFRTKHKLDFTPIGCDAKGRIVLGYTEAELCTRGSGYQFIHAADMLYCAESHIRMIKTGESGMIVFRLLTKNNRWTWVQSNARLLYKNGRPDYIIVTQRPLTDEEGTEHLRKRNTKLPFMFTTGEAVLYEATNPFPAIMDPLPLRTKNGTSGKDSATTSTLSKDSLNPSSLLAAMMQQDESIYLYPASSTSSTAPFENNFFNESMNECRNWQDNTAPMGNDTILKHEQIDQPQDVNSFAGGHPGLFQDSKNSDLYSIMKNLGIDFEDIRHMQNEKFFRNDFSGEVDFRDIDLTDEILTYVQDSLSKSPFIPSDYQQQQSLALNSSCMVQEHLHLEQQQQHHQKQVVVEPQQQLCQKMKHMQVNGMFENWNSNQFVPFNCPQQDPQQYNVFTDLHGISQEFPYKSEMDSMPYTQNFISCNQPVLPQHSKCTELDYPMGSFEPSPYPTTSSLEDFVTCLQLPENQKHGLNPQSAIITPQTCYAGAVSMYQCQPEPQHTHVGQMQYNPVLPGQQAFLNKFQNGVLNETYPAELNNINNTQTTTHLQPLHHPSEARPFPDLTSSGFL
Structure (SMILES),Potency,activation
O=C(O)C(c1ccc(Cl)cc1)c1ccc(Cl)cc1,inactive,
Clc1ccccc1-c1ccccc1Cl,inactive,
C[C@@]12C(=O)OC(=O)[C@]1(C)C1CCC2O1,inactive,
Cc1cccc([N+](=O)[O-])c1C,inactive,
Brc1c2ccccc2cc2ccccc12,inactive,
Brc1ccc(Br)c(Br)c1,inactive,
Oc1c(Cl)ccc(Cl)c1Cl,inactive,
Brc1c2ccccc2c(Br)c2ccccc12,,-3.68% [at 8.47 µM] (inactive)
COCCOC(=O)c1ccccc1C(=O)OCCOC,inactive,
CCCCC(CC)COC(=O)CCCCC(=O)OCC(CC)CCCC (stereo not drawn),inactive,
c1ccncc1,inactive,
CCc1cccc(C)c1N,inactive,

# Tested on: not listed separately
# Assay: qHTS assay for small molecule activators of the heat shock response signaling pathway (AID 743210; active = well fitted activation curve with a large enough effect in the signal ratio in the repeat runs, with a control signal flat, not every such curve was filed as active; the % refers to the signal ratio;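 also: HeLa cells with beta-lactamase reporter driven by heat shock elements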)
# Details: HeLa HSE-bla reporter, beta-lactamase ratio, 5 h; series mostly up to 62.6 µM
# Outline: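 Reporter gene assay: HeLa cells stably bearing an HSE-bla construct, compound treatment 5 h at 37 C, LiveBLAzer substrate 2.5 h at RT, fluorescence intensity.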
row,Structure (SMILES),Potency
1,Nc1ccc(Cl)cc1Cl,inactive
2,Clc1ccccc1-c1ccccc1Cl,inactive
3,Brc1ccc(Br)c(Br)c1,inactive

# Target: Peroxisome proliferator-activated receptor delta (Homo sapiens) (UniProt Q03181)
# Assay: qHTS assay to identify small molecule antagonists of the peroxisome proliferator-activated receptor delta (PPARd) signaling pathway (AID 743215; active = well fitted inhibition curve with a large enough effect in the signal ratio in the repeat runs, not every such curve was filed as active; the % refers to the signal ratio;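 also: cells stimulated with agonist L165041 at 300 nM final during compound exposure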)
# Details: HEK293H PPARd-UAS-bla, beta-lactamase FRET ratio, antagonist, 17 h; series mostly up to 62 µM
# Outline: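 PPARd-bla HEK293H cells (UAS-bla reporter) preincubated 5 h, then given compound plus 300 nM final L165041 agonist for 17 h at 37 C. Beta-lactamase activity read by LiveBLAzer B/G FRET substrate fluorescence after 2 h at room temperature.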
# Sequence of Peroxisome proliferator-activated receptor delta (Homo sapiens) (Q03181 whole entry, looked up): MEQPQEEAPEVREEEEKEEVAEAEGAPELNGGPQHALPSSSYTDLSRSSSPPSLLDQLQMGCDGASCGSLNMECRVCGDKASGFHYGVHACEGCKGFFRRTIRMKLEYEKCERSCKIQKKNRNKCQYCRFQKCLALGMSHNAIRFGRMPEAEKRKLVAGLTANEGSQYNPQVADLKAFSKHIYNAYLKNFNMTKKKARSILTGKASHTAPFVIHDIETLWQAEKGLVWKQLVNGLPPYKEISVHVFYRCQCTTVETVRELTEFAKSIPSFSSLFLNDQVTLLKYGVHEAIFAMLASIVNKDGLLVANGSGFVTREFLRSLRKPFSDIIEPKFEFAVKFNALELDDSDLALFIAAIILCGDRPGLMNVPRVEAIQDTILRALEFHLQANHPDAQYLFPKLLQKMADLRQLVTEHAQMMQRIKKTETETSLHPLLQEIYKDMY
row,Structure (SMILES),Potency
1,C=CC(=O)OCCCC,inactive
2,Clc1ccccc1-c1ccccc1Cl,inactive
3,Cc1cccc([N+](=O)[O-])c1C,inactive
4,CCCCC(CC)COC(=O)CCCCC(=O)OCC(CC)CCCC (stereo not drawn),inactive

# Target: Retinoic acid receptor RXR-alpha (Homo sapiens) (UniProt P19793)
# Assay: qHTS assay to identify small molecule agonists of the RXR signaling pathway (AID 1159527; calls by dose curve; also: nearly all actives have a fitted effect of over 35% in size)
# Details: HEK293T RXRa-UAS-bla, beta-lactamase ratio, 16 h; series mostly up to 76.8 µM
# Outline: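 Agonist mode; 9-cis retinoic acid positive control. HEK 293T UAS-bla reporter cells, 2% charcoal-stripped FBS, 16 hr compound exposure at 37 C/5% CO2. LiveBLAzer B/G FRET substrate 2 hr RT; ex 405, em 460/530 nm.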
# Sequence of Retinoic acid receptor RXR-alpha (Homo sapiens) (P19793 whole entry, looked up): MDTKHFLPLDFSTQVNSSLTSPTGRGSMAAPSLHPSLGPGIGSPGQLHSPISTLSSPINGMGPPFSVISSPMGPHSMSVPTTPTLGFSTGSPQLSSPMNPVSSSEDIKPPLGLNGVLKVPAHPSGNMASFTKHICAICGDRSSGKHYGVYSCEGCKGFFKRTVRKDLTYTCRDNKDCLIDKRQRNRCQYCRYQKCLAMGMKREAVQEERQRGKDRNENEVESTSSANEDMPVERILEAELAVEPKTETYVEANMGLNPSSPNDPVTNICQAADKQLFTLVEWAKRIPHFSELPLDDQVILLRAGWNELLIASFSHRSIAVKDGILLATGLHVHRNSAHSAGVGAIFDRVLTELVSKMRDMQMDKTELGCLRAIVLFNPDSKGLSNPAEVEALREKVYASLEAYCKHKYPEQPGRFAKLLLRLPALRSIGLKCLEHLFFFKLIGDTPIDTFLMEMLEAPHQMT
Structure (SMILES),Potency,activation
C=CC(=O)OCCCC,inactive,
O=C(O)C(c1ccc(Cl)cc1)c1ccc(Cl)cc1,inactive,
CC(CCl)OC(C)CCl (stereo not drawn),inactive,
Brc1c2ccccc2c(Br)c2ccccc12,,1.52% [at 6.98 µM] (inactive)
COCCOC(=O)c1ccccc1C(=O)OCCOC,inactive,
CCCCC(CC)COC(=O)CCCCC(=O)OCC(CC)CCCC (stereo not drawn),inactive,
c1ccncc1,inactive,

# Tested on: not listed separately
# Assay: qHTS assay to identify small molecule antagonists of the retinoic acid receptor (RAR) signaling pathway (AID 1159552; also: nearly all actives have a fitted effect of over 50% in size; also: potency is read from the fitted curve at half-maximal effect)
# Details: C3RL4 RARE luciferase reporter, retinol-stimulated, 6 h; series mostly up to 92.4 µM
# Outline: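 Luminescence from a RARE luciferase reporter in C3RL4 cells served as read-out. Cells received compounds together with 1 uM final retinol and incubated 6 hr at 37 C before detection reagent was added for 30 min at room temperature.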
row,Structure (SMILES),Potency
1,Nc1ccc(Cl)cc1Cl,inactive
2,C[C@@]12C(=O)OC(=O)[C@]1(C)C1CCC2O1,5.31 µM (active)
3,Cc1cccc([N+](=O)[O-])c1C,inactive
4,Brc1c2ccccc2cc2ccccc12,inactive
5,Nc1cccc([N+](=O)[O-])c1,inactive
6,Brc1ccc(Br)c(Br)c1,inactive
7,Oc1c(Cl)ccc(Cl)c1Cl,inactive
8,C1=CC2C3C=CC(C3)C2C1 (stereo not drawn),inactive
9,CCc1cccc(C)c1N,inactive

# Tested on: not listed separately
# Assay: qHTS assay to identify small molecule antagonists of the estrogen related receptor (ERR) signaling pathway - cell viability counter screen (AID 1224818);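 also: viability measured after 17.5 h of compound exposure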
# Details: ERR reporter cell line viability counter screen; series mostly up to 46.1 µM
# Outline: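 ERR cells, 2,000 per well, compound added after 6 h and incubated 17.5 h at 37 C. Viability read by CellTiter-Fluor fluorescence after a further 30 min at 37 C.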
row,Structure (SMILES),Potency
1,NC1CC1c1ccccc1 (stereo not drawn),inactive
2,COc1ccc2[nH]c3c(c2c1)CCNC3,inactive
3,CCCN(CCC)C1CCc2ccc(O)cc2C1 (stereo not drawn),inactive
4,c1ccc2c(N3CCNCC3)cccc2c1,inactive
5,CC(=O)OCC1=C(C(=O)[O-])N2C(=O)[C@@H](NC(=O)CCC[C@@H](N)C(=O)[O-])[C@H]2SC1.[Zn+2],inactive
6,CCCN(CCC)[C@@H]1CCc2cccc(O)c2C1,inactive
7,Oc1ccc2c3c1O[C@H]1c4[nH]c5ccccc5c4C[C@@]4(O)C(C2)N(CC2CC2)CCC314 (stereo partly drawn),inactive
8,C[N+](C)(C)CC#CCOC(=O)Nc1cccc(Cl)c1,inactive
9,C=CCN1CCC23c4c5ccc(O)c4O[C@H]2C(=O)CC[C@@]3(O)C1C5 (stereo partly drawn),inactive
10,C[C@@H](N)Cc1cnc[nH]1,inactive
11,O=C(O)Cc1cnc[nH]1,inactive
12,O=[N+]([O-])c1ccc2nc(N3CCNCC3)ccc2c1,inactive
13,NC(C(=O)O)c1cc(=O)[nH]o1 (stereo not drawn),inactive
14,CC(C)(O)[C@@H]1[C@H]2OC(=O)[C@@H]1[C@]1(O)C[C@H]3O[C@]34C(=O)O[C@H]2[C@]14C (tested in a mixture with another compound),inactive
15,CNCCc1ccc(O)c(O)c1,inactive
16,Cc1[nH]c2ccc(O)cc2c1CCN,inactive
17,CN(N=O)c1ccc(O)c(O)c1,inactive
18,C#CCOC(=O)C1=CCCN(C)C1,inactive
19,NC(CP(=O)(O)O)C(=O)O (stereo not drawn),inactive
20,NCCc1c[nH]c2ccc(C(N)=O)cc12,inactive
21,NC(CCP(=O)(O)O)C(=O)O (stereo not drawn),inactive
22,Cc1sc2ccccc2c1CC1=NCCN1,inactive
23,CC(C)Oc1cccnc1N(C)C1CCN(Cc2ccccc2)CC1,inactive

# Reference: PubChem BioAssay (Tox21)
